One molecule from PubChem BioAssay (NCATS) can be followed below.

Assay [1] is described as follows: Cytometric Cell-Based qHTS for Inhibitors of the mTORC1 Signaling Pathway in MEF (Tsc2-/-, p53-/-) Cells (AID 2660).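 Also: Tsc2 and p53 null MEFs carrying empty vector with compound for 24 h; percent of cells above a phospho-rpS6 to PI ratio cutoff in each well.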 The procedure, abridged: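 Percent of cells positive for normalized phospho-S6 staining is reported, with the cutoff set from rapamycin (7.5 nM) versus DMSO wells. Tsc2-/-, p53-/- MEFs received compound for 24 hrs.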
(In general: Quantitative high-throughput screening tests each substance at several concentrations.)

Assay [2] is described as follows: High Content Imaging Cell-Based qHTS for Inhibitors of the mTORC1 Signaling Pathway in MEF (Tsc2-/-, p53-/-) Cells (AID 2666).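 Also: percent of cells scored positive for phospho-rpS6 Ser235/236 immunostaining by imaging.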 The conditions noted are these: at 38.3 µM (top of the series). The procedure, abridged: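 Inhibition of rpS6 phosphorylation is measured by immunofluorescence imaging in empty-vector Tsc2-/-, p53-/- mouse embryonic fibroblasts after 24 hrs compound exposure at 37 degree Celsius. Results are reported as % positive cells per well.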

Assay [3] is described as follows: High Content Imaging Cell-Based qHTS for Inhibitors of the mTORC1 Signaling Pathway in MEF Cells (AID 2667). Also: potency is read from the fitted curve at half-maximal effect. The procedure, abridged: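 Fixed-cell imaging of phospho-S6 (Ser235/236, Alexa-488) after 24 hrs of compound treatment at 37 degree Celsius. Signal was normalized to Hoechst, and thresholds from the highest and lowest wells split cells into % active versus % non-active.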

Assay [4] in a line: Cytometry Cell-Based qHTS for Inhibitors of the mTORC1 Signaling Pathway in MEF cells (AID 2668). Also: potency is read from the fitted curve at half-maximal effect. The procedure, abridged: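 Phospho-rpS6 (Ser235/236) immunofluorescence over PI signal, scored as % positive cells using thresholds from 7.5 nM rapamycin and DMSO wells, after 24 h compound exposure of WT-Tsc2-rescued Tsc2-/-, p53-/- MEFs. PI cell count recorded for viability.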

The target in assay [5] is DNA polymerase III PolC-type (Bacillus subtilis (strain 168)) (UniProt P13267). Description: qHTS Validation Assay for the Inhibitors of DNA Replication in Gram-Positive Bacteria (AID 485295).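 Also: reconstituted holoenzyme with PolC plus beta clamp SSB and primase; PicoGreen fluorescence of double-stranded DNA made on primed circular M13 template.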 The procedure, abridged:
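Double-stranded DNA product detected by PicoGreen fluorescence after EDTA quench. Compound incubated with B. subtilis holoenzyme (PolC, beta subunit, SSB, primase) before substrate addition; primed replication of M13Gori with dNTPs and NTPs at room temperature; DMSO defines 0% inhibition.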

Assay [6] has as its target Tumor susceptibility gene 101 protein (Homo sapiens) (UniProt Q99816). Description: qHTS Validation Assay for Iinhibitors of HIV-1 Budding by Blocking the Interaction of PTAP/TSG101 (AID 485342; calls by dose curve). The procedure, abridged: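 Fluorescence polarization of 50 nM FITC-PTAP peptide bound to 10 uM Tsg101 binding domain was read after 20 min room-temperature incubation with compounds, in 10 mM HEPES pH 7.5, 0.15 M NaCl, 0.01% Tween 20.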

The target in assay [7] is Beta-2 adrenergic receptor (Homo sapiens) (UniProt P07550). Description: qHTS validation assay of beta-arrestin-biased ligands of beta2-adrenergic receptor (AID 485366). The procedure, abridged:
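Screening used a titration range of up to 46 microM in a beta-arrestin recruitment Tango luciferase assay. Cells in 1% FBS medium were treated 18 hr at 37 degrees C, and luminescence was normalized to %Activity.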

The target in assay [8] is Thioredoxin reductase 1, cytoplasmic (Rattus norvegicus) (UniProt O89049). Kind of assay: qHTS Assay for Substrates of Mammalian Selenoprotein Thioredoxin Reductase 1 (TrxR1) (AID 488772).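 Also: a drop in NADPH fluorescence below the no-compound background marks a TrxR1 substrate.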 The procedure, abridged: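 In this dual-purpose format, potential substrates are identified from the first fluorescence read after selenite addition, not from the 8-minute delta. Rat enzyme is preincubated with NADPH and then with compound at ~22 deg C.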

Assay [9] shares this target. Kind of assay: qHTS Assay for Inhibitors of Mammalian Selenoprotein Thioredoxin Reductase 1 (TrxR1) (AID 488773).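 Also: drop in NADPH fluorescence over an 8 min run after selenite addition; nearly all actives have a fitted effect of over 40% in size.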 Particulars: Potency: inhibition. The procedure, abridged:
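Inhibition is scored from the loss of NADPH fluorescence between first and last reads of an 8-min kinetic run. Selenite (400 uM) was the substrate, added after 15 min compound preincubation at room temperature.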

In assay [10] the target is M-phase phosphoprotein 8 (Homo sapiens) (UniProt Q99549). Description: qHTS Validation Assay for Inhibitors for MPP8 Chromodomain Interactions with Methylated Histone Tails (AID 488949). Also: potency is read from the fitted curve at half-maximal effect; nearly all actives have a fitted effect of over 55% in size. The procedure, abridged: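 AlphaScreen proximity signal from streptavidin donor and Ni-chelate acceptor beads (10 ug/mL each) reported binding of MPP8 to trimethyl-K9 H3(1-18) peptide, both at 50 nM. The complex formed 30 min before a 30 min compound exposure at room temperature, in PBS pH 7.4.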

Assay [11] has as its target Chromobox protein homolog 1 (Homo sapiens) (UniProt P83916). Description: qHTS Validation Assay for Inhibitors of HP1-beta Chromodomain Interactions with Methylated Histone Tails (AID 488953). Also: potency is read from the fitted curve at half-maximal effect; nearly all actives have a fitted effect of over 50% in size. The procedure, abridged:
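AlphaScreen proximity readout: streptavidin donor and Ni-chelate acceptor beads, 10 ug/mL final, 30 min dark, RT. Complex of 50 nM HP1-beta and 50 nM b-H3(1-18)K9me3 formed 30 min, then compound-treated 30 min; PBS pH 7.4/0.01% Tween-20.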

Assay [12] concerns the target Methanococcus maripaludis chaperonin (MmCpn) (UniProt Q6LX38). Kind of assay: High-Throughput Screening for Modulators of Cytosolic Chaperonin Activity: MmCpn Primary Screen (AID 488978).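 Also: 50 nM MmCpn enzyme hydrolysing 30 µM ATP at 37 °C.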 The procedure, abridged: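 ATPase activity of 50 nM MmCpn was assayed with 30 uM ATP, 10 minutes at 37C, after a 5 min compound preincubation at room temperature. ADP production was read as HTRF emission at 590 and 665 nm.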

Assay [13] concerns the target D(1A) dopamine receptor (Homo sapiens) (UniProt P21728). Kind of assay: HTS Assay for Allosteric Agonists of the Human D1 Dopamine Receptor: Primary Screen for Agonists (AID 488981). The procedure, abridged:
(§1)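 Tetracycline-induced HEK293 T-REx cells force-coupled to calcium signalling were incubated overnight at 30 C and dye-loaded at room temperature. Calcium flux over 180 s after compound addition flagged agonists; a further 180 s read after EC20 dopamine flagged potentiators.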

Assay [14] shares this target. Description: HTS Assay for Allosteric Agonists of the Human D1 Dopamine Receptor: Primary Screen for Potentiators (AID 488982). The procedure, abridged:
as §1

Assay [15] shares this target. Kind of assay: HTS Assay for Allosteric Agonists of the Human D1 Dopamine Receptor: Primary Screen for Antagonists (AID 488983).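 Also: calcium flux response to an EC80 dopamine challenge measured with no-wash dye; nearly all actives have a fitted effect of over 65% in size.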 The procedure, abridged:
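Calcium flux readout, no-wash dye, inducible HEK293 T-REx D1 line (force-coupled). Compound added after 10 s baseline, 180 s kinetic read; then dopamine at EC80, further 180 s read.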

Assay [16] is described as follows: Validation screen for small molecules that induce genotoxicity in human embryonic kidney (HEK293T) cells expressing luciferase-tagged ELG1 (AID 493106). The procedure, abridged:
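qHTS format; 2,000 HEK293T ELG1-luc cells/well; 23 nL compound via pin tool; 16 hr, 37 °C/5% CO2; ONE-Glo, 30 min RT; luminescence read.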

Assay [17] concerns the target ATPase family AAA domain-containing protein 5 (Homo sapiens) (UniProt Q96QE3). Description: Validation screen for small molecules that inhibit ELG1-dependent DNA repair in human embryonic kidney (HEK293T) cells expressing luciferase-tagged ELG1 (AID 493107). Also: potency is read from the fitted curve at half-maximal effect; nearly all actives have a fitted effect of over 70% in size. The procedure, abridged: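 ELG1-luciferase HEK293T reporter; 5-fluorouridine + compound/DMSO, 16 hr, 37 °C, 5% CO2; ONE-Glo 30 min RT; luminescence read, qHTS format.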

A short description of assay [18]: qHTS for Inhibitors of Cell Surface uPA Generation: Validation Assay (AID 493164).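 Also: RAW 264.7 macrophage cells exposed to compound for 18 h.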 The procedure, abridged: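 Compounds are titrated over seven points (2.45 nM–38.3 uM final) onto pre-plated RAW 264.7 cells and incubated for 18 h. Retained intracellular ATP, measured with ATP-Lite, indicates blocked lethal factor entry.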
For assay [19], the target named is Peptidyl-prolyl cis-trans isomerase NIMA-interacting 1 (Homo sapiens) (UniProt Q13526). Kind of assay: qHTS Validation Assay to Find Inhibitors of Pin1 (AID 504536; active = well fitted inhibition curve with a large enough effect in the polarisation, with a control signal flat, not every such curve was filed as active; the % refers to the polarisation). The procedure, abridged:
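Fluorescence polarization competition: compounds (titration) displace HiFluor-488-labeled Pin1-1b peptide from Pin1 (0.3 uM final) in pH 7.5 HEPES buffer with DTT, 10 min at room temperature; %Activity normalized to no-enzyme wells, curves fitted.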

The target in assay [20] is Ubiquitin carboxyl-terminal hydrolase 1 (Homo sapiens) (UniProt O94782). Kind of assay: Inhibitors of USP1/UAF1: Pilot qHTS (AID 504865).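 Also: rhodamine fluorescence freed from ubiquitin-rhodamine substrate followed over time; top concentration of the series differs between compounds; nearly all actives have a fitted effect of over 35% in size.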 The procedure, abridged:
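Deubiquitinase activity followed as kinetic rhodamine fluorescence release from 150 nM Ub-Rho. 1 nM USP1/UAF1 with compound, after 15 min room-temperature preincubation, in HEPES pH 7.8 buffer containing TCEP, EDTA, BSA and Tween-20.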

Assay [21] is described as follows: qHTS for Inhibitors of ATXN expression: Validation of Cytotoxic Assay (AID 588349). Also: potency is read from the fitted curve at half-maximal effect. The procedure, abridged:
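Cytotoxicity counter-screen: HEK293 cells exposed to compound titrations, 72 hr, 37 degrees C. Read-out is intracellular ATP (CellTiter Glo luminescence) as a viability measure.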

A short description of assay [22]: qHTS for Inhibitors of ATXN expression: Validation (AID 588378). Also: potency is read from the fitted curve at half-maximal effect; nearly all actives have a fitted effect of over 75% in size. The procedure, abridged:
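Luciferase luminescence (Bright-Glo) from an ATXN2-FFLuc HEK293 line after 24 h compound exposure at 37 °C, preceded by a CellTiter-Fluor fluorescence viability read. Serial dilutions of a reference ATXN2 inhibitor and a luciferase inhibitor served as controls.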

Assay [23] is described as follows: qHTS of Trypanosoma Brucei Inhibitors: LOPAC Validation (AID 624147). The procedure, abridged:
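Luminescent Kinase-Glo Plus end-point after 45 min room-temperature reaction of T. brucei pyruvate kinase started with 130 uM ADP (final). Buffer TEA 50 mM pH 7.2 with KCl, MgCl2, BSA, Tween-20; titration-based qHTS with fitted concentration-effect curves.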

A number with no mark means an inactive call. Records with an inconclusive call do not appear. Activity calls are given as the source filed them. Unless noted, calls follow the shape of the dose curve; as a rule, active = well fitted curve in the direction sought with a large enough effect; inconclusive = small, poorly fitted or top-dose-only effect, or another doubt; inactive = no such curve, though single readings can be large; an effect the other way counts as inactive or inconclusive.

Chain of D(1A) dopamine receptor (Homo sapiens) (P21728 whole entry, looked up): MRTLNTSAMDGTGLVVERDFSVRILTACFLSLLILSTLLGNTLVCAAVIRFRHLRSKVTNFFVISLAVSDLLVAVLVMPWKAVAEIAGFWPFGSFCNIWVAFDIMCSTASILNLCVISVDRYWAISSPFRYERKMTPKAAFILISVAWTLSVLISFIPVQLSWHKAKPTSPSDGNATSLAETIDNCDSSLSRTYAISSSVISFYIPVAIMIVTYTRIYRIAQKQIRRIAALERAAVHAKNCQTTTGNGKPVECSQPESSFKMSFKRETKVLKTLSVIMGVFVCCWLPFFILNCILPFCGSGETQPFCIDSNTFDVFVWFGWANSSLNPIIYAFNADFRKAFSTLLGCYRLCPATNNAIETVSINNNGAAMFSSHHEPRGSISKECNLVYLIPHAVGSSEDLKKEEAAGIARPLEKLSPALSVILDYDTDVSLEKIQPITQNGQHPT
Chain of Thioredoxin reductase 1, cytoplasmic (Rattus norvegicus) (O89049 whole entry, looked up): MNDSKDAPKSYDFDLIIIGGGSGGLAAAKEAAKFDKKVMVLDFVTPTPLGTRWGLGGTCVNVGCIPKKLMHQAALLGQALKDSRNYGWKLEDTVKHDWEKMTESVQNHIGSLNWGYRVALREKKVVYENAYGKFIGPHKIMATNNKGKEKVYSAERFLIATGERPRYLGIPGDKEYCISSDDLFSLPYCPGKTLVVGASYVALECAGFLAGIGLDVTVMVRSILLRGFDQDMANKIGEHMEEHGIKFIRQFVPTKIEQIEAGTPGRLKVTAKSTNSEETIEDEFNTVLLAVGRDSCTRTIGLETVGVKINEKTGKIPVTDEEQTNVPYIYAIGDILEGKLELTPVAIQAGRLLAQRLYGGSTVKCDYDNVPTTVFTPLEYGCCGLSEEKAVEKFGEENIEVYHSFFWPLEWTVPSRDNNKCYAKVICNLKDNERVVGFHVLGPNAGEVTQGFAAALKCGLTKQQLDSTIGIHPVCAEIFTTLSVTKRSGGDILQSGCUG
Chain of M-phase phosphoprotein 8 (Homo sapiens) (Q99549 whole entry, looked up): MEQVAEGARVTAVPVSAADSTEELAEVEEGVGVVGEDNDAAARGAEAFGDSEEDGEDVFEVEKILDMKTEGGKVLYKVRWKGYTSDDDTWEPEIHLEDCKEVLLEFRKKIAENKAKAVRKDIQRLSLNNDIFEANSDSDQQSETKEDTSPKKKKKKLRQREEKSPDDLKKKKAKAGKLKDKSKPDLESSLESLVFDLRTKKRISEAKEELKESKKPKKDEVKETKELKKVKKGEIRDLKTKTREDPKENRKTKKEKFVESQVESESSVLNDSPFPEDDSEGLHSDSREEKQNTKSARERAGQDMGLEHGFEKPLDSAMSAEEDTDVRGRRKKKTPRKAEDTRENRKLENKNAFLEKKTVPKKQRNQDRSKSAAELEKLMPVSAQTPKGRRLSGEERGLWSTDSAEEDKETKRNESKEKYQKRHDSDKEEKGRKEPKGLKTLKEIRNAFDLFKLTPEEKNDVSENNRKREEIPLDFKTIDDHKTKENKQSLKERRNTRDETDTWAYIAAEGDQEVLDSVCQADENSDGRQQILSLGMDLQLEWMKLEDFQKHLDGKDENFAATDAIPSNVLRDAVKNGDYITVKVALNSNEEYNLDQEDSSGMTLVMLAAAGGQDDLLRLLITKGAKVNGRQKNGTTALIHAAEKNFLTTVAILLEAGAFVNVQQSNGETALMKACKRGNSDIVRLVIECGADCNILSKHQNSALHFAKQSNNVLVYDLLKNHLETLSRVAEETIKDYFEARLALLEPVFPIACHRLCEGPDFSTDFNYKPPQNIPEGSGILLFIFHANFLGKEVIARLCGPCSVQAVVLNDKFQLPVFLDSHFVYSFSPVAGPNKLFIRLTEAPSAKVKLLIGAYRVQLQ
Chain of Beta-2 adrenergic receptor (Homo sapiens) (P07550 whole entry, looked up): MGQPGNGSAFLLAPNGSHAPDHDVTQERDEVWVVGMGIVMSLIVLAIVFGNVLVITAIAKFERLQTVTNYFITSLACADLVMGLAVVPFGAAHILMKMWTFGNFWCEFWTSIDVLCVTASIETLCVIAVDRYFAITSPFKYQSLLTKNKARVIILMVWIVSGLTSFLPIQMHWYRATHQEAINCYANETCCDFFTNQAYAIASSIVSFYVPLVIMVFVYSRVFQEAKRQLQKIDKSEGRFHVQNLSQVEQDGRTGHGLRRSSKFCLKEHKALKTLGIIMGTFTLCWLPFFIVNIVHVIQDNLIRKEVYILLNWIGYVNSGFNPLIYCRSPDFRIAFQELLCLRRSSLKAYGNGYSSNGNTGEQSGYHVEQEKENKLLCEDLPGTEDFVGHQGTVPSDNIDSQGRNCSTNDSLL
Chain of ATPase family AAA domain-containing protein 5 (Homo sapiens) (Q96QE3 whole entry, looked up, the tested form may be a part): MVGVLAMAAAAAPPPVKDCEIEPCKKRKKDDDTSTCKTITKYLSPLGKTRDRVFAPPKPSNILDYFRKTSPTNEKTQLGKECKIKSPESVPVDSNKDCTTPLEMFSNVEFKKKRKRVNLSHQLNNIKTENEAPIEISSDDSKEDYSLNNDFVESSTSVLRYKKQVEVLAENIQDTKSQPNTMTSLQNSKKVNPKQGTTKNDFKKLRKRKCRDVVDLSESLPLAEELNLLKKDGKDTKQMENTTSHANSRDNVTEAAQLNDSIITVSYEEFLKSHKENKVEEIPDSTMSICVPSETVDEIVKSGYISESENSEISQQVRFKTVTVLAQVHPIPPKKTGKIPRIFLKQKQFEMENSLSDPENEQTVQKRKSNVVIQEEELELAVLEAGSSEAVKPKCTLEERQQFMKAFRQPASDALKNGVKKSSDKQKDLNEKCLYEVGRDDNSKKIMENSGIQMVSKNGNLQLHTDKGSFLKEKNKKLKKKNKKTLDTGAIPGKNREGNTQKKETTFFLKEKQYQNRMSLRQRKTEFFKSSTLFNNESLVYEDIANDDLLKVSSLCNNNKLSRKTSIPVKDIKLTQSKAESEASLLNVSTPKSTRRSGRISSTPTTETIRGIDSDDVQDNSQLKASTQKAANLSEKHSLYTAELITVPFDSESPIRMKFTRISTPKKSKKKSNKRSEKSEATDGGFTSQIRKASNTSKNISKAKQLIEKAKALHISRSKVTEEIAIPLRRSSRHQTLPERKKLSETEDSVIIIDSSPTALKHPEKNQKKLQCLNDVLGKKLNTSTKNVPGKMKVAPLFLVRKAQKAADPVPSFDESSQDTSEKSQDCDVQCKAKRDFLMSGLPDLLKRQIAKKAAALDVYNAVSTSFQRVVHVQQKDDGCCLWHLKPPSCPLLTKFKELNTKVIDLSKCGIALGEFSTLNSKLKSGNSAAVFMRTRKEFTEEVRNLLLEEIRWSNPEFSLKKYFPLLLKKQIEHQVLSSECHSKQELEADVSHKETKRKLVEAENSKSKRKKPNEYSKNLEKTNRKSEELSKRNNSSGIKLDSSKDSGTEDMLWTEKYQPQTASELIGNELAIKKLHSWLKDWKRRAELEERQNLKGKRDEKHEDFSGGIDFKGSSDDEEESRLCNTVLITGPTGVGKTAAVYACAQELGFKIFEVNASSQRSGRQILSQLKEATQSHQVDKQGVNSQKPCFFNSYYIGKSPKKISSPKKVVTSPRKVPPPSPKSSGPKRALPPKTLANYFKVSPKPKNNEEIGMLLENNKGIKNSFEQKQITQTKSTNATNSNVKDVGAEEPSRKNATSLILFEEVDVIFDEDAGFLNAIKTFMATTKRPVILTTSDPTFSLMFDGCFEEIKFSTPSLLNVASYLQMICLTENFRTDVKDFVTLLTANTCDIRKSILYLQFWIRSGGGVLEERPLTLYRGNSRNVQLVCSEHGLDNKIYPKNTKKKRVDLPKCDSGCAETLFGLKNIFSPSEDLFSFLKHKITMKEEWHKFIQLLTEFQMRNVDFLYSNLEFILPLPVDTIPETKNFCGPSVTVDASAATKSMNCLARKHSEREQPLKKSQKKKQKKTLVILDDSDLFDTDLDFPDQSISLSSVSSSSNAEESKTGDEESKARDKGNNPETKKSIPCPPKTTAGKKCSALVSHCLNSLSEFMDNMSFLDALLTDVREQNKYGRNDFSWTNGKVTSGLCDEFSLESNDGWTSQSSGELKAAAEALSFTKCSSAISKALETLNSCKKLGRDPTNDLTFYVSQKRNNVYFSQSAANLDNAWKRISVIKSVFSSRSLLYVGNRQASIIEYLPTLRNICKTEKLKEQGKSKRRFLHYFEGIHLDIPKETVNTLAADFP
Chain of Methanococcus maripaludis chaperonin (MmCpn) (Q6LX38 1-543): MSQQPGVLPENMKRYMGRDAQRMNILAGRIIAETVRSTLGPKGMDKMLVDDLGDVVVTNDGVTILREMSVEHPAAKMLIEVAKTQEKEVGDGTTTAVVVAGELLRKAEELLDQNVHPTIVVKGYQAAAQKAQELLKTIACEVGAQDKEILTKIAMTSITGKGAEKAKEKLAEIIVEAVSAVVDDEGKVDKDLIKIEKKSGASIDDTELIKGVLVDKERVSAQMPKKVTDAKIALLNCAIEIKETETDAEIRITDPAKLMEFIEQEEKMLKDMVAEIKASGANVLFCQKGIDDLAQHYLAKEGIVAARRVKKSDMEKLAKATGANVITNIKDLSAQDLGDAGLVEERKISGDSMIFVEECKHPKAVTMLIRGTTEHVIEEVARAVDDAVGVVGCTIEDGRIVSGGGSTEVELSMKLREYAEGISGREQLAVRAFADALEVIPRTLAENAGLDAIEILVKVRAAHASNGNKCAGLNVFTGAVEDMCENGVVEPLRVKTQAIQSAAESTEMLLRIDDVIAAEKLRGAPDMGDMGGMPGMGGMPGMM
Chain of Chromobox protein homolog 1 (Homo sapiens) (P83916 whole entry, looked up): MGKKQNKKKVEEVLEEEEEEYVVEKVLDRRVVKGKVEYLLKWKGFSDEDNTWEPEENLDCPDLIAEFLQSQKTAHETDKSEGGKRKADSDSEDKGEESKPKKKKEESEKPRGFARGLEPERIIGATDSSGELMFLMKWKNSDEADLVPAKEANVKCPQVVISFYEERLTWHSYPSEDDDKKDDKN
Chain of Peptidyl-prolyl cis-trans isomerase NIMA-interacting 1 (Homo sapiens) (Q13526 whole entry, looked up): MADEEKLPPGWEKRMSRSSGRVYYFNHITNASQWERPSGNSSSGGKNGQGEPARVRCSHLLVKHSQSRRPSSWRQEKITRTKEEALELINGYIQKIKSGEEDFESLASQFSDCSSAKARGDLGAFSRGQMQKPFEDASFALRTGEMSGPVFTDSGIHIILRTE

As for `O=C1c2ccccc2C(=O)c2c(NCCc3ccc(O)cc3)ccc(NCCc3ccc(O)cc3)c21`, the outcome in assay [1], in [2], in assay [6], in assay [7], in assay [8] and in assay [12] was inactive. In addition, the molecule was called inactive in assay [13], in [14], in [15], in assay [18] and in assay [23]. The Potency in assay [3] is 4.65 µM (active); in assay [4], 4.65 µM (active); in assay [10], 2.12 µM (active); in assay [11], 1.78 µM (active); in assay [17], 14.6 µM (active); in [21] it was 8.91 µM (active). For the same molecule, the Potency in assay [22] was 8.91 µM (active). Also, the Potency entry in assay [5], in [9], in assay [16], in assay [19] and in assay [20] was “inactive” each time.
